Here are results for 22 compounds from PubChem BioAssay (Tox21).

The nature of test [1]: qHTS assay to identify aromatase inhibitors - cell viability counter screen (AID 743084;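 further: cells stimulated with testosterone during compound exposure; nearly all actives have a fitted effect of over 55% in size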; further: potency means the concentration at half of the fitted maximal effect). (In general: In qHTS, concentration-response curves come from the screen itself.)
A short description of test [2]: qHTS assay to identify small molecule that activate the aryl hydrocarbon receptor (AhR) signaling pathway - cell viability counter screen (AID 743086). Further: nearly all actives have a fitted effect of over 45% in size. Further: potency means the concentration at half of the fitted maximal effect. In outline:
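HepG2-AhR-luc (HG2L7.5c1) cells, 4000/well, were preincubated 5 h at 37C, exposed to compound in qHTS format for 24 hr at 37C, then given CellTiter-Fluor for 30 min; viability was read as fluorescence in the reporter wells.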

The target in test [3] is Peroxisome proliferator-activated receptor gamma (Homo sapiens) (UniProt P37231). Description: qHTS assay to identify small molecule agonists of the peroxisome proliferator-activated receptor gamma (PPARg) signaling pathway (AID 743094; active means well fitted activation curve with a large enough effect in the signal ratio in the repeat runs, not every such curve was filed as active; the % refers to the signal ratio). In outline: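 Fluorescence-based beta-lactamase readout in HEK293H PPARg UAS-bla cells after 17 h compound exposure (37C) and 1 h B/G FRET substrate incubation at room temperature.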

Test [4] shares this target. As to the kind of experiment: qHTS assay to identify small molecule antagonists of the peroxisome proliferator-activated receptor gamma (PPARg) signaling pathway (AID 743191; calls by dose curve; further: series mostly up to about 63 µM; nearly all actives have a fitted effect of over 30% in size). The method in brief: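 GeneBLAzer PPARg UAS-bla HEK293H cells carrying a UAS-driven beta-lactamase reporter were plated at 3000 cells/well, preincubated 5 h at 37C, then given compound for 17 h at 37C; LiveBLAzer B/G FRET substrate was read after 1 h at room temperature.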

The nature of test [5]: qHTS assay to identify small molecule antagonists of the peroxisome proliferator-activated receptor gamma (PPARg) signaling pathway - cell viability counter screen (AID 743194). Further: nearly all actives have a fitted effect of over 55% in size. Further: potency means the concentration at half of the fitted maximal effect. The method in brief:
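PPARg-UAS-bla HEK293H cells were plated, rested 5 h at 37 C, then treated with compounds plus rosiglitazone (50 nM final) for 17 h at 37 C; viability was then read by CellTiter-Glo luminescence after 30 min at room temperature.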

A short description of test [6]: qHTS assay for small molecule agonists of the antioxidant response element (ARE) signaling pathway (AID 743202; active means well fitted activation curve with a large enough effect in the signal ratio in the repeat runs, not every such curve was filed as active; the % refers to the signal ratio; further: potency means the concentration at half of the fitted maximal effect). The method in brief: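 Following a 16 h, 37 C exposure of reporter HepG2 cells (ARE-driven beta-lactamase, 2,000 cells/well) to compounds, FRET substrate was applied for 2 h at room temperature and fluorescence intensity recorded.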
Test [7] is described as follows: qHTS assay for small molecule agonists of the antioxidant response element (ARE) signaling pathway - cell viability counter screen (AID 743203; calls by dose curve; further: nearly all actives have a fitted effect of over 55% in size; further: potency means the concentration at half of the fitted maximal effect). The method in brief: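 Parallel cytotoxicity read-out for the ARE-bla screen: HepG2 reporter cells, 16 hrs with compounds, then CellTiter-Glo luminescence.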
Test [8] deals with Aryl hydrocarbon receptor (Homo sapiens) (UniProt P35869). As to the kind of experiment: qHTS assay to identify small molecule that activate the aryl hydrocarbon receptor (AhR) signaling pathway (AID 743085). Further: nearly all actives have a fitted effect of over 15% in size. Further: potency means the concentration at half of the fitted maximal effect.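 On activation: HG2L7.5c1 human HepG2 liver cells with stably integrated DRE-driven firefly reporter; series mostly up to about 70 µM.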 The method in brief: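 Stably transfected human liver carcinoma cells (HG2L7.5c1; 20 DRE-firefly luciferase) were incubated 5 h, dosed, and kept 24 h at 37C. Agonism was scored from increased luciferase luminescence.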

Test [9] in a line: qHTS assay for small molecule activators of the heat shock response signaling pathway - cell viability counter screen (AID 743209). Further: nearly all actives have a fitted effect of over 50% in size. Further: potency means the concentration at half of the fitted maximal effect. The method in brief:
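To flag cytotoxic compounds, HSE-bla HeLa cells plated at 1500 cells/well were dosed for 5 h at 37 C, followed by the reporter FRET read and then CellTiter-Glo, with luminescence recorded 30 min after reagent addition.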

The nature of test [10]: qHTS assay for small molecule activators of the heat shock response signaling pathway (AID 743210; active means well fitted activation curve with a large enough effect in the signal ratio in the repeat runs, with a control signal flat, not every such curve was filed as active; the % refers to the signal ratio; further: potency means the concentration at half of the fitted maximal effect; on activation: series mostly up to about 63 µM). The method in brief: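 Heat shock element–beta-lactamase HeLa reporter cells; qHTS with compounds for 5 h at 37 C; detection by FRET substrate fluorescence after 2.5 h at RT.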

Inconclusive results are not listed. Active and inactive are the calls of the source. Unless noted, the call rests on the fitted dose curve; in most records, active means well fitted curve in the direction sought with a large enough effect in the repeat runs; inconclusive means weak or mixed curves; inactive means no such curve, though single readings can be large; an effect the other way counts as inactive or inconclusive.

Peroxisome proliferator-activated receptor gamma (Homo sapiens), sequence (P37231 whole entry, looked up): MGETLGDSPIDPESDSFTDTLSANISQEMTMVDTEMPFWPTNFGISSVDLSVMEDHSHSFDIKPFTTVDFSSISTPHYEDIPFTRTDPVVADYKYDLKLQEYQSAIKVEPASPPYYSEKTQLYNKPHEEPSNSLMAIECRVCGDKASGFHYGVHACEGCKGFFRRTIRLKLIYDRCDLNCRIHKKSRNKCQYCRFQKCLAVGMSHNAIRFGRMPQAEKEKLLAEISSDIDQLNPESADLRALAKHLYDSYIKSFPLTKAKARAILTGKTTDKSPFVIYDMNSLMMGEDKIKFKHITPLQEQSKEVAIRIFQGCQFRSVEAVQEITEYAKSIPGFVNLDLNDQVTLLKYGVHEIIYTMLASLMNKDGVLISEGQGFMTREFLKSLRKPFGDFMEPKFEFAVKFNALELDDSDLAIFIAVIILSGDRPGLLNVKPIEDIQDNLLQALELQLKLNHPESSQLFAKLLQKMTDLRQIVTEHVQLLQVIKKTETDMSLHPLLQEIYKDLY
Aryl hydrocarbon receptor (Homo sapiens), sequence (P35869 whole entry, looked up): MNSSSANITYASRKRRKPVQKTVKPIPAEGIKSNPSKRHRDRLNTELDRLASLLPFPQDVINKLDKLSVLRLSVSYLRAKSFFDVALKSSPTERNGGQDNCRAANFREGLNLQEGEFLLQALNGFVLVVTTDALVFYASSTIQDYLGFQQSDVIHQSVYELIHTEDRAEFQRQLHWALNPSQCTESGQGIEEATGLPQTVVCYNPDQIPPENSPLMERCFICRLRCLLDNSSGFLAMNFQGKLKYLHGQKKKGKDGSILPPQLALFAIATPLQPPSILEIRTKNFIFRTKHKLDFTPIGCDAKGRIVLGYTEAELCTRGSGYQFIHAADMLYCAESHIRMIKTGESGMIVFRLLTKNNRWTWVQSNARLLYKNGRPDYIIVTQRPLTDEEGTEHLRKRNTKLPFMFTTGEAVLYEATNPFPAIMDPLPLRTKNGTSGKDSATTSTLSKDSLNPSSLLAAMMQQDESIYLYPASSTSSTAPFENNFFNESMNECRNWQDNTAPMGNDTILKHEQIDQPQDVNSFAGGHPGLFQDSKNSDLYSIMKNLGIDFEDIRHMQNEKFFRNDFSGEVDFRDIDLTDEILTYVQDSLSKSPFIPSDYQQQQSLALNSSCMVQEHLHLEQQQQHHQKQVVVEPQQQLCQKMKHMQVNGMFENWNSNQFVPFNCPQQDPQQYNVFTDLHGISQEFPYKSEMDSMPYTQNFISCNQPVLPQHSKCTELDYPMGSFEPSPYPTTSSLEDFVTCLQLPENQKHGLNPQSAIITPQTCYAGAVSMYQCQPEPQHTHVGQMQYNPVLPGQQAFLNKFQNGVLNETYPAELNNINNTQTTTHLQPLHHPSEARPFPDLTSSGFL

Take `CCC1OCC(COc2ccc(Oc3ccccc3)cc2)O1` (stereo unspecified): the Potency result in [1], in [2], in [3], in test [4], in test [5] and in [7] was “inactive” in each case. The Potency in [6] was 61.1 µM (active).

Take `CC(C)(C)C(=O)OCOC(=O)C1N2C(=O)CC2S(=O)(=O)C1(C)C` (stereo unspecified): the Potency entry in test [1], in [8], in test [5], in [7] and in [9] was “inactive” throughout.

As for `Nc1ccccc1O`, the Potency in [1] was 67.7 µM (active); in test [8], 21.4 µM (active). The Potency result in [5] and in test [10] was “inactive” each time.

On to `COCCCC/C(=N\OCCN)c1ccc(C(F)(F)F)cc1`, for which the Potency entry in test [1], in [8], in test [5], in test [7], in [9] and in [10] was “inactive” throughout.

With `[Cl][Au]([Cl])[Cl]`, the Potency is 27.3 µM (active) in test [1] and 0.77 µM (active) in test [7]. Also, in [8], the Potency entry is “inactive”.

Regarding `c1cc(C(c2ccc(OCC3CO3)cc2)c2ccc(OCC3CO3)cc2)ccc1OCC1CO1` (stereo unspecified), the Potency is 54.5 µM (active) in test [1] and 21.9 µM (active) in test [5]. Further, the Potency result in [8] and in test [9] was “inactive” each time.

Take `CC1=C(/C=C/C(C)=C/C=C/C(C)=C/C=O)C(C)(C)CCC1`: the Potency in test [1] is 30.5 µM (active); in test [7], 60.8 µM (active); in [9], 34.5 µM (active). In addition, the Potency result in test [8] was “inactive”.

On to `S=c1[nH]c2ccccc2s1`, for which the Potency entry in test [1], in [2] and in test [7] was “inactive” each time.

Consider `Cc1cc(O)c(C(C)(C)C)cc1Sc1cc(C(C)(C)C)c(O)cc1C`, for which the Potency in test [1] was 30.6 µM (active); in test [7] it was 7.68 µM (active). For the same compound, the Potency result in test [8] is “inactive”.

With `CCC1=C[C@@H]2CN(C1)Cc1c([nH]c3ccccc13)[C@@](C(=O)OC)(c1cc3c(cc1OC)N(C)[C@H]1[C@@](O)(C(=O)OC)[C@H](OC(C)=O)[C@]4(CC)C=CCN5CC[C@]31[C@@H]54)C2`, the Potency entry in [1], in [8], in test [9] and in test [10] was “inactive” throughout.

In the case of `CCN(C(=O)c1cc(C)cc(OC[C@H](C)Nc2ccncc2)c1)C(C)C`, the Potency entry in test [1], in [8], in test [5], in [7] and in test [9] was “inactive” throughout.

On to `O=C1C=CC(=O)N1c1ccc(Cc2ccc(N3C(=O)C=CC3=O)cc2)cc1`, for which the Potency in [1] was 9.69 µM (active); in test [5] it was 13.8 µM (active); in test [7], 17.2 µM (active); in test [9] it was 17.4 µM (active). Also, the Potency entry in [8] is “inactive”.

Turning to `Nc1ccc2cc(S(=O)(=O)O)cc(O)c2c1N=Nc1ccccc1C(F)(F)F`, the Potency in [1] was 17.2 µM (active). Further, the Potency result in [3], in [4], in [5], in [6], in test [7] and in test [9] was “inactive” throughout. Besides, the Potency result in [10] is “inactive”.

Take `CCN(Cc1cccnc1)C(=O)c1cccc(Cl)c1[C@]1(C)C(=O)N(Cc2ccc(OC)cc2OC)c2ccc(Cl)cc21`: the values for the Potency in [1] and in [7] were 16.1 µM (active) and 5.09 µM (active), respectively. In addition, the Potency entry in [8] and in test [9] was “inactive” throughout.

For the compound `N=C1N=C(N)c2cc3ccccc3cc21`, the Potency in [1] is 61.1 µM (active); in test [8], 11.2 µM (active); in test [5] it was 54.9 µM (active); in test [7], 43.3 µM (active); in [9], 25.9 µM (active).

In the case of `CCCCCCCC/C=C\CCCCCCCCOCCO`, the Potency in [1] was 79.4 µM (active); in test [5], 56.8 µM (active); in test [7] it was 63.1 µM (active); in [9] it was 28.4 µM (active). Also, the Potency entry in [8] is “inactive”.

As to `Oc1ccc(C2(c3ccc(O)cc3)CC3CC2C2CCCC32)cc1` (stereo unspecified), the Potency in test [1] was 33 µM (active); in test [5], 26.5 µM (active); in [7], 58.7 µM (active); in test [9], 52.8 µM (active). For the same compound, in [8], the Potency result is “inactive”.

Regarding `CCOC(=O)O[C@H](C)OC(=O)c1ccc2c(c1)cc(C(=O)NC1CCN(C(C)C)CC1)n2Cc1cc(-c2ccc(Cl)s2)on1`, the Potency in [1] was 18.1 µM (active); in test [5] it was 10.2 µM (active); in [7], 22.7 µM (active); in test [9], 22.9 µM (active). In [8], the Potency entry was “inactive”.

Consider `Nc1ccc(N)c2ccccc12`, for which the Potency was 3.85 µM (active) in test [1]; 4.32 µM (active) in test [2]; 1.23 µM (active) in test [5]; 0.611 µM (active) in test [7]; 34.6 µM (active) in [9].

In the case of `CC(NN)c1ccccc1` (stereo unspecified), the Potency result in test [1], in test [2], in test [3], in [4], in [5] and in test [6] was “inactive” each time. Also, the Potency entry in test [7], in test [9] and in test [10] was “inactive” throughout.

Consider `OCCN1CCN(CC/C=C2/c3ccccc3Sc3ccc(C(F)(F)F)cc32)CC1`, for which the Potency entry in test [8], in [9] and in test [10] was “inactive” each time. Further, in test [7], the Potency was 29.8 µM (active).

`Cc1cc(=O)oc2cc(N(C)C)ccc12`: the Potency entry in [7] and in [9] was “inactive” each time. Further, the Potency in [10] is 34.7 µM (active).
